Screening results deposited in PubChem by National Center for Advancing Translational Sciences (NCATS).
ELG1 genotox: qHTS screen for small molecules that induce genotoxicity in human embryonic kidney (HEK293T) cells expressing luciferase-tagged ELG1. HEK293T ELG1-luciferase reporter, luminescence, 16 h. Potency, µM (top dose mostly 46 µM), for inactives: top-dose activity change, positive = activation, usual class: activators. 1.3% of 330,000 active. AID 504466, 2011; further: % of control where 0% means no effect; nearly all actives have a fitted effect of over 60% in size
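Step 1: seed 2,000 HEK293T ELG1-luciferase cells per well. Step 2: add compound or DMSO, incubate 16 hr at 37 °C. Step 3: ONE-Glo, 30 min at room temperature, read luminescence.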
SMN2 splice enh: qHTS Assay for Enhancers of SMN2 Splice Variant Expression; HEK293 SMN2-luciferase splicing reporter, luminescence, 30-36 h; Potency, µM (titrated, usually from 46.1 µM), for inactives: at the top dose activity change, positive = activation, hits mostly activators; 2.8% of 210,000 active; further: % of control where 0% means no effect; nearly all actives have a fitted effect of over 55% in size
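HEK293 cells carry an SMN2 […]–luciferase reporter in which exon 7 inclusion puts luciferase in frame. Cells were plated 10-12 h before compound addition, then incubated 30-36 h at 37C. ONE-Glo luminescence was read; sodium butyrate at 4.5 mM final served as control.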
ELG1 repair inh: qHTS screen for small molecules that inhibit ELG1-dependent DNA repair in human embryonic kidney (HEK293T) cells expressing luciferase-tagged ELG1. HEK293T ELG1-luciferase reporter, luminescence, 16 h; DNA damage induced by 5-fluorouridine. Potency, µM (doses to about 46.1 µM), without a hit: top-dose activity change, negative = inhibition, usual class: inhibitors. 2.3% of 330,000 active; further: on the % scale 0 is the no-effect control and ±100 the full control effect; nearly all actives have a fitted effect of over 55% in size
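Quantitative HTS, concentration-response format. 2,000 cells/well co-treated with 5-fluorouridine and compound, 16 hr in 5% CO2 at 37 °C; ONE-Glo luminescence read after 30 min.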
FLuc counter: qHTS profiling assay for firefly luciferase inhibitor/activator using purifed enzyme and Km concentrations of substrates (counterscreen for miR-21 project); AID 588342, 2011; Potency, µM (highest dose often 57.5 µM), for the others: at the highest dose activity change, negative = inhibition, actives largely listed as inhibitors; Luciferin 4-monooxygenase (Photinus pyralis), P08659; 6.9% of 360,000 active; purified FLuc, Km substrates, luminescence inhibition;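 further: plate controls were vehicle for no effect and reference inhibitor for full effect; nearly all actives have a fitted effect of over 55% in size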
Target sequence (P08659 whole entry, looked up): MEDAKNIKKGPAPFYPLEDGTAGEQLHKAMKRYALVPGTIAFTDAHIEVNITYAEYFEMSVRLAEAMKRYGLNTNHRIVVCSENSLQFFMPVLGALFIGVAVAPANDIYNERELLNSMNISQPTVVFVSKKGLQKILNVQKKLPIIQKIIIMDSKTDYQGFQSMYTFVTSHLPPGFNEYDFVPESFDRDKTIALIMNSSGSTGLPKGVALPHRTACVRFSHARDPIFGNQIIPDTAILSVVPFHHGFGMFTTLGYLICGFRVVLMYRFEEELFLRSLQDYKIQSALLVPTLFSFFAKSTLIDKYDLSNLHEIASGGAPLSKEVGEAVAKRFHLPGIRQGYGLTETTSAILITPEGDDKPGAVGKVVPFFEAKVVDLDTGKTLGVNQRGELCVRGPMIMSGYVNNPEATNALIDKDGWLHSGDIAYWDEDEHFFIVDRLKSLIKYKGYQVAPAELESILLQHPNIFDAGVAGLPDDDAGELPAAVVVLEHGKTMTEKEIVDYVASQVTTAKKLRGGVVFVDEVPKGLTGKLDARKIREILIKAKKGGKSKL
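Purified P. pyralis luciferase, 10 nM final, with Km-level 10 uM D-luciferin and 10 uM ATP in 50 mM Tris acetate pH 7.5, 10 mM Mg acetate, 0.01% Tween-20, 0.05% BSA; 6-point qHTS titration about 60 µM downward; luminescence read.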
NPC1 prom act: qHTS Assay for NPC1 Promoter Activators; Potency, µM (highest dose often 9.22 µM), without a hit: at the top dose activation, hits mostly activators; AID 485313, 2010; Huh7 NPC1 promoter luciferase reporter, 24 h; 2.4% of 320,000 active; further: % of control where 0% means no effect; nearly all actives have a fitted effect of over 60% in size
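Huh7 cells stably carrying NPC1 promoter–luciferase, plated in Opti-MEM with 10% FBS for 2 h, were exposed to compound in DMSO for 24 h at 37 °C; luciferase reagent was added for 10 min and luminescence read.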
Rab9 promoter act: qHTS Assay for Rab9 Promoter Activators; Huh7 Rab9 promoter-luciferase reporter, luminescence, 24 h; Potency, µM (titrated, usually from 9.22 µM), for the others: top-dose activation, negative = inhibition, usual class: activators; 2.8% of 320,000 active; further: % of control where 0% means no effect; nearly all actives have a fitted effect of over 60% in size
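Measured in stably transfected Huh7 cells bearing a Rab9 promoter–luciferase construct: 24 h compound treatment at 37 °C, followed by luminescence detection.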
An asterisk follows results filed as active; [ ] = another dose, or the depositor's remark. Shown are actives, neighbours in structure and some others; about 9.2% of the full set was active somewhere. The call rests on the fitted dose curve; in most records, active means well fitted curve in the direction sought with a large enough effect; inconclusive means small, poorly fitted or top-dose-only effect, or another doubt; inactive means no such curve, though single readings can be large; an effect the other way counts as inactive or inconclusive. Potency means the concentration at half of the fitted maximal effect.

For Cc1cc(C)n(CCN(C)C(=O)CCc2nnc(CCC3CCCCC3)o2)n1 the results were ELG1 genotox inconclusive, ELG1 repair inh inconclusive, FLuc counter 15.1µM*, NPC1 prom act inconclusive and Rab9 promoter act inconclusive.
For CCOC(=O)c1ccccc1NC(=O)c1c(-c2ccccc2)noc1C the results were FLuc counter -17.6%.
Screening COc1ccc(CC(=O)Nc2ccccc2-c2ccccc2)cc1OC returned ELG1 genotox -26.9%, ELG1 repair inh -27.3%, FLuc counter 2.5%, NPC1 prom act -0.1% and Rab9 promoter act -10.3%.
Screening CC(C)c1ccc(NC(=O)[C@H]2O[C@@H]3OC(C)(C)O[C@@H]3[C@H]3OC(C)(C)O[C@H]32)cc1 returned SMN2 splice enh -0.8% and FLuc counter -0.6%.
Screening Brc1ccc(C2=Nn3c(nnc3-c3n[nH]c4c3CCC4)SC2)cc1 returned ELG1 genotox inconclusive, SMN2 splice enh 22.4µM*, ELG1 repair inh -3.4%, FLuc counter 2.7%[2.3 µM], NPC1 prom act -27.4% and Rab9 promoter act -10.8%.
`NC(=O)c1ccccc1N/C=C/C(=O)c1ccccc1` gave ELG1 genotox 0.92µM*, SMN2 splice enh 7.08µM*, ELG1 repair inh inconclusive, FLuc counter 0.849µM*, NPC1 prom act 0.562µM* and Rab9 promoter act 0.562µM*.
Screening C(=C(c1ccccc1)c1ccccc1)c1ccccn1 returned ELG1 genotox 3.1%, ELG1 repair inh 11.5%, FLuc counter 0.8%, NPC1 prom act -2.6% and Rab9 promoter act 2.5%.
For Cc1ccc(NC(=O)c2cc3ccccc3oc2=O)cc1S(=O)(=O)N(C)C the results were ELG1 genotox 10.3%, ELG1 repair inh inconclusive, FLuc counter 0.0757µM*, NPC1 prom act -27.9% and Rab9 promoter act -33.6%.
`Cc1nn(Cc2ccc(Cl)cc2)c(C)c1NC(=O)c1noc2c1CCCCC2` gave ELG1 genotox -8.1%, SMN2 splice enh -26.3%, ELG1 repair inh 23.1µM*, FLuc counter 2.6%, NPC1 prom act -3.4% and Rab9 promoter act -5.8%.
Screening O=C(Cn1cc(S(=O)(=O)Cc2ccccc2Cl)c2ccccc21)Nc1ccc(F)cc1F returned FLuc counter 2.4%.
For COc1ccc(C2SCC(=O)N2CCc2ccc(OC)c(OC)c2)cc1 (stereo not drawn) the results were ELG1 genotox -7.7%, ELG1 repair inh 18.3µM*, FLuc counter -1.4%, NPC1 prom act -7.3% and Rab9 promoter act -0.8%.
For O=C(/C=C/c1ccc([N+](=O)[O-])cc1)c1ccco1 the results were ELG1 genotox -1.8%, ELG1 repair inh -12.2%, FLuc counter -7.2%, NPC1 prom act -10.0% and Rab9 promoter act 4.2%.
`COc1ccc(NC(=O)c2sc3nc(N4CCOCC4)c4c(c3c2N)CC(C)(C)OC4)c(OC)c1` gave ELG1 genotox 4.3%, ELG1 repair inh inconclusive, FLuc counter 0.0%, NPC1 prom act -5.8% and Rab9 promoter act -8.5%.
`COc1ccc(-c2cc(C(=O)N3CCN(c4ncccn4)CC3)c3ccccc3n2)cc1` gave ELG1 genotox 0.3%, ELG1 repair inh 15.8µM*, FLuc counter 0.675µM*, NPC1 prom act inconclusive and Rab9 promoter act inconclusive.
`CCCOc1ccc(-c2nc(N3CCN(C)CC3)c3ccccc3n2)cc1` gave ELG1 genotox inconclusive, ELG1 repair inh inconclusive, FLuc counter 4.78µM*, NPC1 prom act inconclusive and Rab9 promoter act 3.16µM*.
Screening CCOc1cccc(/C=C/c2cc(C(=O)O)c3ccccc3n2)c1OC returned ELG1 genotox inconclusive, ELG1 repair inh inconclusive, FLuc counter 1.07µM*, NPC1 prom act 2µM* and Rab9 promoter act 4.47µM*.
`Cc1ccc(Cl)cc1N1CCN(C(=O)CCS(=O)(=O)c2ccc3c(c2)oc(=O)n3C)CC1` gave FLuc counter -8.1%.
For Nc1cccc(-c2nc3ccc(C(=O)c4ccccc4)cc3[nH]2)c1 the results were ELG1 genotox inconclusive, ELG1 repair inh inconclusive, FLuc counter 0.757µM*, NPC1 prom act 18.2% and Rab9 promoter act 23.7%.
Screening Cc1cc(C)c(NC(=O)Cn2c(=O)nc(-c3ccccc3)c3cc(Cl)ccc32)c(C)c1 returned FLuc counter -12.7%.
Screening O=C(COc1ccc(Br)cc1)Nc1ccncc1 returned ELG1 genotox 0.0%, SMN2 splice enh 7.9%, ELG1 repair inh -21.2%, FLuc counter inconclusive, NPC1 prom act -3.2% and Rab9 promoter act 1.2%.
Screening COc1ccc(S(=O)(=O)N2CCCCCC2)cc1NC(=O)CN(C)Cc1ccc2c(c1)OCO2 returned ELG1 genotox -6.4%, ELG1 repair inh 20.6µM*, NPC1 prom act -7.2% and Rab9 promoter act -6.0%.
Screening O=C(Nn1cnnc1)c1cc(-c2cccc(Br)c2)nc2ccccc12 returned ELG1 genotox inconclusive, ELG1 repair inh inconclusive, FLuc counter 0.849µM*, NPC1 prom act 17.9% and Rab9 promoter act 24.1%.
Screening CCCCc1ccc(NS(=O)(=O)c2cc3c4c(c2)CC(=O)N4CCC3)cc1 returned FLuc counter -10.1%.
Screening CC(C)OC(=O)COc1ccc(-c2ccccc2)cc1 returned ELG1 genotox -4.5%, SMN2 splice enh 6.5%, ELG1 repair inh 11.2%, FLuc counter 12µM*, NPC1 prom act -0.2% and Rab9 promoter act 2.5%.
For COc1ccc(NC(=O)Nc2nnc(SCC(=O)Nc3cccc(C)c3C)s2)cc1 the results were FLuc counter 0.601µM*.
O=C(N/N=C\c1ccc(Cl)s1)C1COc2ccccc2O1 (stereo not drawn) was read as ELG1 genotox 1.2%, ELG1 repair inh inconclusive, FLuc counter -15.4%, NPC1 prom act -16.9% and Rab9 promoter act 2.4%.
Screening COc1cc(-c2nc3ccccn3c2/N=C/c2cccc(OC)c2O)ccc1O returned ELG1 genotox -3.6%, SMN2 splice enh 13.3%, ELG1 repair inh -5.3%, FLuc counter -15.4%, NPC1 prom act -0.3% and Rab9 promoter act 15.9%.
